ALDH1A1 block = qHTS Assay for Inhibitors of Aldehyde Dehydrogenase 1 (ALDH1A1) | Aldehyde dehydrogenase 1A1 (Homo sapiens), P00352 | Purified ALDH1A1, NADH fluorescence, propionaldehyde substrate | Potency, µM (top dose mostly 75.3 µM), hits mostly inhibitors | hit rate 7.3% among 220,000 | AID 1030, 2008
PNC assembly inh = High Content Assay for Compounds that inhibit the Assembly of the Perinucleolar Compartment; activity change (PNC), negative = inhibition, % at 10 µM; AID 2417, 2010; hit rate 3.1% among 140,000; PC3M PTB-GFP, PNC prevalence imaging, 16 h; hits give low values;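 active = readout at or below -70, meaning at least 70% loss of cells showing the perinucleolar compartment, a nuclear body marking cancer cells; inconclusive = readout between -30 and a set limit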
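PC3M cells stably expressing PTB-GFP, 750–1000 cells/well, treated 16 h at 37 °C with compound (23 nl of library stock), in duplicate. After paraformaldehyde fixation and Hoechst stain, imaged at 20x; PNC prevalence scored by image analysis.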
IMPase cell inh = qHTS Assay for Identifying the Cell-Membrane Permeable IMPase Inhibitors | CHO-M1 cells, IP1 accumulation, HTRF TR-FRET ratio | inhibition (IP1 accumulation), % at 46.1 µM | 120,000 tested, under 10 active; active = well fitted curve in the direction sought with a large enough effect in the signal ratio, not every such curve was filed as active; inconclusive = small, poorly fitted or top-dose-only effect, or a change in a side signal; inactive = no such curve, though single readings can be large or run the other way; the % refers to the signal ratio;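 also: cells stimulated with carbachol in lithium chloride buffer; higher means more IMPase inhibition seen as more IP1 and lower FRET ratio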
Target sequence (P97697 whole entry, looked up): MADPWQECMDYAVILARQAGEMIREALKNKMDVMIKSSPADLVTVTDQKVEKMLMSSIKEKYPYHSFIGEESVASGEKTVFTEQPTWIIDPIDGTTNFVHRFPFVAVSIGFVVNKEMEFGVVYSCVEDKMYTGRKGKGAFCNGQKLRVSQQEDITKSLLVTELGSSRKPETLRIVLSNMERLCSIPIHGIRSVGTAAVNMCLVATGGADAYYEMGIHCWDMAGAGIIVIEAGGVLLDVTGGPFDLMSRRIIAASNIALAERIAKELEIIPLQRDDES
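Carbachol-driven Gq signalling in CHO-M1 cells (2000/well) generates IP1. Compounds that block IMPase raise IP1 and so reduce the FRET signal from Eu-anti-IP1 and d2-IP1 after a 10 min room-temperature lysis.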
IMPase Li inh = qHTS Assay for Identifying the Cell-Membrane Permeable IMPase Inhibitors: Potentiation with Lithium; hit rate 0.35% among 210,000; Potency, µM (doses to about 59.4 µM), most hits filed as inhibitors; CHO-M1 cells, IP1 TR-FRET (IP-One), carbachol + lithium; active = well fitted inhibition curve with a large enough effect; inconclusive = small, poorly fitted or top-dose-only effect; inactive = no such curve, though single readings can be large or run the other way;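 also: IP1 builds up when IMPase is blocked and the TR-FRET signal falls; nearly all actives have a fitted effect of over 50% in size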
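Lithium-sensitised IP1 accumulation assay; M1-expressing CHO cells treated 30 min at 37C with compound. Competitive antibody detection by time-resolved FRET followed a 10 min room-temperature lysis step.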
HPGD inh = qHTS Assay for Inhibitors of HPGD (15-Hydroxyprostaglandin Dehydrogenase) | Potency, µM, actives largely listed as inhibitors | purified HPGD, NADH fluorescence kinetic, PGE2 substrate | AID 894, 2007 | hit rate 4.3% among 150,000
Target sequence (P15428 whole entry, looked up): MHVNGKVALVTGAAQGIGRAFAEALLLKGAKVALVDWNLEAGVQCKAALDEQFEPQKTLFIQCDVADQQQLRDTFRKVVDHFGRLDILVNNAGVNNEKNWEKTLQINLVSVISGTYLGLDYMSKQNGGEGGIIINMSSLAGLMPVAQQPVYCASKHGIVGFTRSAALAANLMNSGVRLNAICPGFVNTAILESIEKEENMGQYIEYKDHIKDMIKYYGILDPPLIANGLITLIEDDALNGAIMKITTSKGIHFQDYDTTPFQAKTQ
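20 nM HPGD preincubated 15 min at room temperature with compound in 50 mM Tris-HCl pH 8, 0.01% Tween 20. Started with 1 mM NAD+ and 30 uM prostaglandin E2; NADH fluorescence (360/450 nm) read 5 times over 30-s intervals, last minus first.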
Hits are given with their value; 0 = inactive; ? = inconclusive; - = no result shown; [ ] = dose if it differs, or a comment. Hits are enriched below; roughly 11% of the tested compounds scored in any of these assays. Unless noted, calls follow the shape of the dose curve; as a rule, active = well fitted inhibition curve with a large enough effect (not every such curve was filed as active); inconclusive = small, poorly fitted or top-dose-only effect, or another doubt; inactive = no such curve, though single readings can be large or run the other way.

SMILES	ALDH1A1 block	PNC assembly inh	IMPase cell inh	IMPase Li inh	HPGD inh
c1ccc(CCN2CCN(c3ncnc4c3cnn4-c3ccccc3)CC2)cc1	28µM	0	0	0	0
O=C(CN1CC(=O)Oc2ccccc21)OCC(=O)c1ccc(F)cc1	20µM	-	-	0	-
CCOc1cccc(C(=O)Nc2cccc(-c3nc4ncccc4o3)c2C)c1	18µM	?	0	0	?
COc1ccc(CCNC(=O)CN(c2cc([N+](=O)[O-])ccc2OC)S(C)(=O)=O)cc1	0	-	-	0	-
Cc1c(CC(C)(C)C(=O)O)n(Cc2ccc(Cl)cc2)c2ccc(F)cc12	0	-	0	0	?
COc1ccc([N+](=O)[O-])cc1NC(=S)NC(NC(=O)C(c1ccccc1)c1ccccc1)C(Cl)(Cl)Cl (centres undefined)	20µM	0	0	0	0
Cc1c(CCOC(=O)C23CC4CC(CC(C4)C2)C3)sc[n+]1CC#N	13µM	-	-	0	-
Cc1onc(-c2ccccc2)c1C(=O)Nc1nnc(COc2ccc(Cl)cc2)s1	1.12µM	?	0	0	2.51µM
O=C(O)C[C@H](Sc1ccccc1)c1ccccc1	0[13.5 µM]	-	-	0	0
CC(C)CNC(=S)NC(=O)c1ccc(Cl)cc1Cl	22.4µM	0	0	-	-
COc1ccc(OC)c(Nc2nc3ccccc3n3c(C)nnc23)c1	-	-	0	-	-
CCOC(=O)c1c(C)c(C(=O)NCc2ccc(OC)cc2)c(C)n1C	7.9µM	-	-	0	-
COc1ccc(S(=O)(=O)NCC(=O)O)cc1C(=O)NC1CCCCC1	0	?	-	0	0
COC(=O)C1(CC(C)C)C=C2C(=C(C(C)C)C(=O)C2C)CN1 (centres undefined)	35µM	-	-	0	?
Cc1nc(-c2ccccc2)sc1-c1n[nH]c(=S)n1C	25µM	0	0	0	0
C=CCn1c(=NC(=O)c2ccc(S(=O)(=O)N3CCc4ccccc4C3)cc2)sc2cc(S(N)(=O)=O)ccc21	?	0	-	0	?
CCOC(=O)c1cnc2ccc(OCC)cc2c1N1CCN(C)CC1	?	0	?	-	-
Cc1ccc(C(=O)Nc2cc3c(oc2=O)CCCC3=O)cc1	0	0	0	0	0
CN1CC[C@@]2(CCCN(C(=O)c3cccc(F)c3)C2)C1	0	-	-	0	0
COC(=O)c1cc(OC)c(OC)cc1NC(=O)c1cccc(OC)c1OC	?	-	-	0	-
O=C(CSc1ncn[nH]1)Nc1nnc(-c2ccccc2)s1	28µM	0	0	0	0
Cc1cccc(-c2nnc(SCC(=O)NC3CCCCC3)o2)c1	-	-	0	-	-
Cc1cc2n(n1)SC(Nc1ccc(F)c(Cl)c1)N2 (centres undefined)	2.8µM	0	0	0	0
CCc1nc(Nc2ccncc2)c2oc3ccccc3c2n1	?	0	0	0	0
CCOC(=O)c1ccc(NC(=O)NC2CC3CCC(C2)N3Cc2nnnn2Cc2ccco2)cc1 (centres undefined)	13µM	0	0	0	0
SMILES	ALDH1A1 block	PNC assembly inh	IMPase cell inh	IMPase Li inh	HPGD inh
CCCCCCn1c(SCC(C)C)nc2c1c(=O)[nH]c(=O)n2C	0	0	0	0	0
Cc1cc(C)c2cc(CN(CC3CCCO3)C(=S)NCc3ccco3)c(=O)[nH]c2c1 (centres undefined)	16µM	-	-	0	-
O=S(=O)(C[C@H](O)C(Cl)(Cl)Cl)NNc1ccccc1	0[13.5 µM]	-	-	0	0
COC(=O)c1cc2c(-c3ccccc3)c(C)c3ccccn3c-2c1C(=O)OC	20µM	0	?	0	0
CCc1ccc(N2CC(C(=O)OC)CC2=O)cc1 (centres undefined)	0	-	-	0	-
O=C(NC(=S)Nn1cnnc1)c1ccccc1Cl	10µM	-	-	0	-
COc1cccc(/C=N/Nc2ccc(S(=O)(=O)O)cc2)c1O	10µM	0	0	0	31.6µM
CCCCNC(=O)/C(C#N)=C/c1cccnc1	0	-106	-	0	?
CCOCCO	?	-	-	0	0
CC(C)Cn1c(N)c(C(=O)COC(=O)c2c(F)cccc2F)c(=O)n(C)c1=O	11µM	-	-	0	-
Cc1nnc(N/N=C/c2c(Cl)cccc2Cl)n1N	0	-	-	0	-
Cn1c(=O)c2c(ncn2CCSS(=O)(=O)O)n(C)c1=O	0[13.5 µM]	-	-	0	0
CCCc1[nH][nH]c(=O)c1C(c1cccc(Cl)c1)C(C#N)C#N (centres undefined)	14µM	0	0	0	16µM
O=C(CCCn1c(=S)[nH]c2ccccc2c1=O)N1CCCCC1	?	0	0[1.84 µM]	0	10µM
O=C(CCCc1nc2ccccc2s1)Nc1ccc(N2CCOCC2)cc1	0	-	-	0	-
CC(C)Oc1ccc(Br)cc1/C=N\NC(N)=S	?	0	-	0	0
CC1=C(/C=C\C(=O)O)C(C)(C)CCC1	0[13.5 µM]	-	-	0	0
O=C(OCc1ccco1)c1ccc(S(=O)(=O)N2CCCCC2)cc1	28.2µM	0	0	0	0
CC1CCCC(NC(=O)CNC(=S)N(Cc2ccccc2)Cc2cccs2)C1C (centres undefined)	13µM	-	-	0	-
O=C(CSCc1cccc(Br)c1)N=Nc1c(O)[nH]c2ccccc12	7.94µM	0	0	0	0
Cn1cnc2c(ncn2[C@@H]2O[C@H](CO)[C@@H](O)[C@H]2O)c1=N	0	-	-	0	-
CCCCc1nc2sc3c(=O)[nH]cnc3c2c2c1CCCC2	0	-	-	-	-
Cc1cccc(Nc2nnc(SCC(=O)NC3CCCc4ccccc43)s2)c1C (centres undefined)	0	0	-	0	?
COc1ccc(S(=O)(=O)N2CC(O)CC2C(=O)Nc2cccnc2)cc1 (centres undefined)	0	-	-	-	-
CC1(C)CC(=O)C2=C(C1)OC(c1ccc(O)cc1)C(C#N)=C2N (centres undefined)	1.1µM	0	-	0	0
SMILES	ALDH1A1 block	PNC assembly inh	IMPase cell inh	IMPase Li inh	HPGD inh
O=C(Nc1ccc(Cl)cc1)C(c1ccccc1)N1CCOCC1 (centres undefined)	18µM	-	-	0	-
COc1cc2c(cc1NC(=O)COC(=O)Cn1cnc3ccccc31)oc1ccccc12	11.2µM	?	0	0	?
COc1ccc2c(c1)C(=O)[C@@H](OC(=O)NS(=O)(=O)c1ccc(C)cc1)[C@H](c1ccc(OC)c(Br)c1)O2	0	-	-	0	0
COc1ccccc1CNC(=O)COC(=O)CCC(=O)c1cccs1	0	-	-	0	-
CC(C)C[C@@H](CC(=O)N[C@@H](CCC(=O)O)CC(=O)O)NC(=O)[C@@H]1CCCC[C@H]1NC(=O)C[C@@H](NC(=O)C[C@H](Cc1c[nH]c2ccccc12)NC(=O)[C@@H]1CNCC[C@H]1N)C(C)C	0	-	-	0	0
Cc1ccc(N2C(=O)C3C4C=CC(CNC(=S)N5CCN(c6cccc(C)c6)C(C)C5)(O4)C3C2=O)cc1 (centres undefined)	1.58µM	-	-	0	-
CCNc1ccc(S(=O)(=O)N(C)C)cc1NCC(=O)Nc1ccc(F)c(Cl)c1	25.1µM	?	-	0	0
O=C1CN(c2nnnn2-c2ccccc2)CCN1	0	0	0	0	0
